# Vaccinia mCherry: vaccinia inhibition (mCherry reporter). Vaccinia virus mCherry reporter infection, fluorescence. Potency, µM (highest dose often 36.5 µM), for the others: at the highest dose activity change, negative = inhibition, hits mostly inhibitors. actives 0.63% (n = 310,000). AID 720579; calls by dose curve; tested in A549 cells; further: potency means the concentration at half of the fitted maximal effect; on the % scale 0 is the no-effect control and ±100 the full control effect; nearly all actives have a fitted effect of over 35% in size
# Marburg entry inh: Marburg virus entry inhibition; actives 1.8% (n = 300,000); Potency, µM (highest dose often 37.8 µM), for inactives: at the top dose activity change, negative = inhibition, hits mostly inhibitors; Marburg virus pseudotyped entry inhibition, cell reporter; AID 540276; calls by dose curve; tested in HEK293 cells; further: potency means the concentration at half of the fitted maximal effect; on the % scale 0 is the no-effect control and ±100 the full control effect
# VACV Venus inh: inhibitors of vaccinia virus (Venus reporter); Vaccinia virus Venus reporter expression, fluorescence; Potency, µM (series often up to 36.5 µM), for the others: top-dose activity change, negative = inhibition, most hits filed as inhibitors; actives 0.46% (n = 330,000); calls by dose curve; tested in A549 cells; further: potency means the concentration at half of the fitted maximal effect; on the % scale 0 is the no-effect control and ±100 the full control effect; nearly all actives have a fitted effect of over 30% in size
# Shiga inhibitor: inhibitors of Shiga toxin in Vero cells; Vero cells, Shiga toxin protein synthesis inhibition reporter; inhibition, % at 38.7 µM; actives 9.2% (n = 290,000); AID 2315; in the data active means inhibition mostly above about 28%, no sharp cut-off; inactive means mostly below about 43%; further: 0% is about no effect
# LASV entry inh: blocks Lassa virus binding to or entry into cells; Lassa virus pseudotype entry inhibition, cell reporter; Potency, µM (series often up to 37.9 µM), inactives show at the highest dose activity change, negative = inhibition, usual class: inhibitors; actives 1.2% (n = 300,000); calls by dose curve; tested in HEK293 cells; further: potency means the concentration at half of the fitted maximal effect; on the % scale 0 is the no-effect control and ±100 the full control effect; nearly all actives have a fitted effect of over 50% in size
# Cycloheximide cs: counter-screen hit for Shiga toxin inhibitors, cycloheximide | max response, % | actives 12% (n = 300,000) | AID 2314 | cell reporter, cycloheximide protein synthesis inhibition counterscreen; in the data active means max response mostly above about 13%, no sharp cut-off; inactive means mostly below about 14%; further: read at 38.3 µM for the half of the compounds with a filed dose; 0% is about no effect
# * hit, by the source's call; i = inactive; ? = inconclusive; . = no result shown; + = active, no number; [ ] = dose if it differs, or a comment. Many of the other results were omitted from the sample, so hits are more common in it than they were.
SMILES,Vaccinia mCherry,Marburg entry inh,VACV Venus inh,Shiga inhibitor,LASV entry inh,Cycloheximide cs
CC(=O)Nc1ccc(NC(=O)CSc2ccc(-c3ccco3)nn2)cc1,-9.2%,24.2%,-18.1%,8.2,5.0%,-2.0
COCC(=O)Nc1ccc(OCc2ccccc2)cc1,i,?,-2.6%,60.7*,5.1%,37.6*
Cn1c(NC(=O)c2cccnc2)nc2ccccc21,i,?,-5.3%,+,?,37.9*
O=C(Nc1ccc(Cl)cc1)N1CCC(c2ccccc2)C1 (centres undefined),31.6%,?,-13.7%,116.3*,?,41.8*
Cc1scc(C(=O)N/N=C/c2ccc([N+](=O)[O-])o2)c1C,.,.,.,5.6,.,0.1
CCC1(CC)Nc2ccccc2C(=O)N1c1ccc(OC)cc1,.,.,.,35.7*,.,33.2*
C/C(=N\NC(=O)c1ccc2c(c1)OCCO2)c1ccccc1,-9.3%,?,-9.1%,52.5*,?,21.4*
CC(C)c1ccc(C2/C(=C(/O)c3ccc(F)cc3)C(=O)C(=O)N2CCCN2CCOCC2)cc1 (centres undefined),.,.,.,7.2,.,-1.2
N#C/C(=C\c1ccc(O)cc1)C(=O)O (tested in a mixture with another compound),i,.,-9.3%,.,.,.
CCc1ccc(NC(=O)C(C)OC(=O)CC(NC(C)=O)c2ccccc2)cc1 (centres undefined),-15.3%,-1.5%[46.1 µM],-2.6%,29.3,-3.7%[46.1 µM],33.4*
COc1cc(C)ccc1OCCOc1cc(C)ccc1Cl,-24.2%,?,-14.0%,26.3,7.3%,7.1
CCN(CC)CCCNC(=O)Cn1nc(N2CCN(c3ccccc3OC)CC2)ccc1=O,0.4%,.,2.6%,.,?,.
CC(NC(=O)CCc1nnc(Cc2cccc(C(F)(F)F)c2)o1)C1CC1 (centres undefined),i,?,-10.2%,91.8*,2.0%[46.1 µM],52.5*
Cc1ccc(NC(=O)CC2COc3ccccc3O2)cc1 (centres undefined),-24.5%,28.4%,-17.5%,53.7*,-3.1%,30.8*
Cc1ccccc1Oc1nc(-c2ccccn2)nc2ccccc12,-22.6%,?,?,46.5*,?,39.3*
Cc1cccc(C)c1N(CC(=O)NCc1ccco1)C(=O)CNS(=O)(=O)c1ccc(F)cc1,i,8.91µM*,-13.5%,17.0,-28.7%,1.8
Clc1ccccc1Cc1noc(CN2CCN(c3cnccn3)CC2)n1,-0.7%,?,-11.4%,34.3,3.3%,13.0*
CCCn1c(NC(=O)c2ccccc2)nc2ccccc21,?,-1.2%,?,31.9,-4.2%,17.4
Cc1cc(C)c2sc(N(CCCN(C)C)C(=O)c3ccc(S(=O)(=O)N(C)Cc4ccccc4)cc3)nc2c1,-17.0%,?,?,.,?,.
O=C(CCC(=O)Nc1ccc(Cl)cc1Cl)N/N=C/c1ccc([N+](=O)[O-])o1,?,?,?,38.5*,?,1.9
NC(=S)N/N=C/c1ccc(-n2nncc2-c2ccc(Cl)cc2)cc1,0.794µM*,?,1.12µM*,11.0,11.2µM*,-6.1
Cc1nn2c(NCCOCCO)c3c(nc2c1-c1ccccc1)CCC3,-6.6%,-8.0%,-16.9%,39.2,2.3%,0.5
C=CCC1(CC=C)CCCN1C(=O)c1cc(COc2ccc(C)nc2)on1,.,.,.,78.3*,.,21.3*
COc1ccc(-c2cc(CS(=O)(=O)c3ccccc3)on2)cc1,-9.0%,?,-21.6%,67.7*,-3.1%[46.1 µM],41.1*
Cc1ccc(C23CC4CC(CC(C(=O)N5CCN(C)CC5)(C4)C2)C3)cc1,.,-1.4%,.,-2.3,.,-0.7
SMILES,Vaccinia mCherry,Marburg entry inh,VACV Venus inh,Shiga inhibitor,LASV entry inh,Cycloheximide cs
N#Cc1cc2cc3c(cc2nc1SCC(=O)N1CCOCC1)OCCO3,-1.9%,?,11.7%,74.2*,?,51.8*
CSc1ccccc1OCc1cc(C(=O)N2CCNC(=O)C2)no1,i,8.6%,-5.2%,31.2,10.4%,13.0
O=C(O)c1ccc(C=NNC(=O)c2cccc3ccccc23)cc1,-0.8%,4.2%,-6.0%,.,-18.5%,.
COC(=O)c1ccccc1N/C=C/C(=O)c1ccc(Br)cc1,-11.2%,9.5%,-7.3%,26.8*,3.7%,42.9*
CCCC(=O)Nc1ccc(NC(=O)c2cc3ccccc3o2)c(OC)c1,-11.4%,-32.3%[46.1 µM],-27.6%,.,-13.9%[46.1 µM],38.2*
O=C(O)CCc1nc(-c2ccccc2)c(-c2ccccc2)o1,-10.6%,?,-13.2%,-1.3,41.6%,-4.7
N#Cc1cnc2cc(-c3ccccc3)nn2c1N,-1.1%[7.34 µM],?,-11.0%[7.34 µM],29.2,6.6%,17.8*
O=C(CCC(=O)c1cccs1)NCc1cccnc1,-4.0%,5.6%[46.1 µM],-3.4%,13.4,2.6%,-1.1
CCN(C(=O)c1cc2ccccc2oc1=O)c1ccccc1,-23.6%[1.46 µM],13.9%,-7.4%,42.1,?,24.3*
